# Sampled rows, rich in hits. Any-hit rate of the full collection: about 1.8%.
# SDO1 yeast rescue: sdo1-depleted yeast growth rescue | AID 817 | z-score at 10 µM | S. cerevisiae sdo1-depleted JHY4D growth rescue, OD600 30 h; stronger effect = higher value; pdr5 snq2 efflux-pump mutant strain | 0.21% of 140,000 active;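 active = z-score above 3 at both the 24 hr and the 30 hr optical density reads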;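 also: z-score against mean and SD of all compound wells on the same plate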
# Phagocytosis inh: inhibitors of macrophage phagocytosis | 0.07% of 110,000 active | inhibition, % at 5 µM | J774A.1 macrophage IgG-bead phagocytosis, imaging;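 active = inhibition above the mean of the plate negative controls plus 5 SD, cut at about 13% in these data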;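 also: phagocytic index as fraction of beads internalized from green versus red external bead signal; plate controls were DMSO negative control for no effect and cytochalasin-D positive control for full effect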
# Measles CPE: protection of cells from measles virus; 1.5% of 140,000 active; protection (pct of control), % at 4 µM; Measles virus-infected cells, CPE protection, absorbance; in the data active = protection mostly above about 24%, no sharp cut-off; inactive = mostly below about 26%
# An asterisk follows results filed as active; . = no result shown; + = active, no number; [ ] = dose if it differs, or a comment.
SMILES,SDO1 yeast rescue,Phagocytosis inh,Measles CPE
S=c1[nH]nc(-c2ccncc2)n1/N=C/c1ccccc1,0.62,-3,3
O=C(NCC1CCCO1)c1ccc(COc2ccc(F)cc2)o1 (configuration not stated),0.34,6,32*
COc1ccc(C2CC(C(F)(F)F)n3ncc(C(=O)O)c3N2)cc1OC (configuration not stated),-0.21,2,3
O=C(O)CSc1c(-c2ccccc2)[nH]c2ccccc12,0.45,-4,10
CCOc1cc(Br)c(C(=O)O)cc1OC,0.68,-2,17
Cc1cc(OC(C)C(=O)N/N=C/CC(C)c2ccccc2)ccc1Cl (configuration not stated),0.2,1,10
C=CCn1c2ccccc2n2nc(C)c(=O)nc12,0.29,.,38*
CCOC(=O)Cc1nnc(NC(=O)COc2ccc(OC)cc2)s1,-0.17,0,23*
CCOC(=O)Cc1nnc(NC(=O)COc2ccc(C)cc2)s1,-0.39,-1,6
O=C(Cc1c(F)cccc1Cl)NCCCn1ccnc1,0.86,-2,45*
CCC(C)NCCOCCOc1ccc(Cl)c(C)c1C (configuration not stated),-1.2,-3,2
C=CCNC(=O)c1onc(CSc2ccccc2C)c1C(=O)O,0.11,.,7
Cc1ccc(-c2[nH]nc3c2C(c2cccnc2)C(C#N)=C(N)O3)cc1 (configuration not stated),0.39[14 µM],.,31
CCc1ccc2[nH]c(=O)c(C(c3nnnn3CC3CCCO3)N3CCN4CCCC4C3)cc2c1 (configuration not stated),0.36,3,14
CCOC(=O)Cc1csc(NC(=O)CSc2cc(Cl)ccc2Cl)n1,-0.45,-4,29*
O=C(NCc1ccccn1)C1CCCN(S(=O)(=O)c2cccc3nsnc23)C1 (configuration not stated),0.98,0,8
O=C(/C=C/c1cccs1)Nc1cccc(NC(=O)/C=C/c2cccs2)n1,-1.3,-5,90*
Cc1ccc2sc(NC(=O)CSc3nc(C)cc(C)c3C#N)nc2c1,-1.3,.,4
Clc1ccc(COc2ccccn2)cc1Cl,-0.32,.,4
CSc1nc(SCC(N)=O)c2c3c(sc2n1)CN(C)CC3,0.73,0,12
CC1=CC(C)(C)Nc2ccc(OC(=O)CN3C(=O)c4ccccc4C3=O)cc21,-0.14,.,9
COc1ccc(C(=O)N=c2sc3c(C)ccc(OC)c3n2C)cc1,-0.31,0,16
COc1cc2nc(-c3ccc(Br)o3)oc(=O)c2cc1OC,-0.96,95*,3
O=C(Oc1ccc(N(Cc2cccs2)C2=NS(=O)(=O)c3ccccc32)cc1)c1ccccc1F,-1.3,0,28*
COc1ccc(/C=N/N2CCN(C)CC2)cc1O,1.8,2,28*
SMILES,SDO1 yeast rescue,Phagocytosis inh,Measles CPE
Cc1cc(C)c2c(N)c(C(=O)c3ccc(Cl)cc3)sc2n1,-0.79,3,4
O=C1CCCc2c1cc(C(=O)NCc1ccco1)c(=O)n2-c1ccc(Cl)cc1,0.46,-1,15
O=[N+]([O-])c1ccccc1S(=O)(=O)Oc1ccc(C(=S)N2CCOCC2)cc1,0.68,-9,12
CCN1CCN(C(=O)c2ccc(COc3ccc(Cl)cc3)o2)CC1,0.85,-3,42*
O=C(Oc1ccc2ccccc2c1Cl)N1CCCCCC1,-0.27,-4,30*
COc1ccc(C(=O)SC2=NCCS2)cc1,0.35,.,9
CC1CCCCN1S(=O)(=O)c1ccc(S(=O)(=O)NCCc2ccncc2)cc1 (configuration not stated),-0.85,.,7
COc1ccc(N(C(=O)CCl)C(C)(C(=O)Nc2c(C)cccc2C)c2ccccn2)cc1 (configuration not stated),0.82,-10,7
O=S(=O)(Nc1cccc(-c2cn3cccnc3n2)c1)c1ccc(Cl)cc1,0.02,-8,36
O=S(=O)(Nc1ccc2c(c1)OCCO2)c1ccc(F)cc1,0.46,-2,7
S=C(Nc1cccc(Cl)c1)N1CCN(Cc2ccccc2)CC1,-0.52,-3,20
O=C(O)c1cccn1Cc1ccccc1F,-0.12,-4,44*
COc1cc(-c2csc(N3CCOCC3)n2)cc(OC)c1OC,0.67,0,56*
COc1ccc(C(=O)NNC(=S)NC2CCCCC2)cc1OC,0.68,.,29
CC(C)n1c(-c2ccco2)csc1=Nc1cccnc1,-1.4,-1,9
Cc1noc(C)c1COc1ccc(C(=O)OCC(=O)N2CC3(C)CC2CC(C)(C)C3)cc1 (configuration not stated),0.33,0,51*
O=C(COC(=O)CCCNC(=O)c1ccc(Cl)cc1)NC1CC1,-0.16,-2,48*
CC(c1ccccc1)N1C(=O)NC(NC(=O)C(C)(C)C)(C(F)(F)F)C1=O (configuration not stated),0.73,-5,24
Cc1noc(C)c1COc1ccc(C(=O)OC(C)C(=O)Nc2ccc(S(=O)(=O)N3CCOCC3)cc2)cc1 (configuration not stated),1.3,-3,17
CC(C)C(c1nnnn1Cc1ccc(F)cc1)N1CCN(C(=O)c2ccco2)CC1 (configuration not stated),-0.5,-1,4
O=C([C@H](O)c1ccccc1)N1CCC[C@H]1CO,1.2,-2,2
Cc1ccccc1C(=O)NC(=S)Nc1sc2c(c1C#N)CCC(C)C2 (configuration not stated),-0.62,0,59*
COc1ccc(C2C(C(=O)O)CC(=O)N2C2CCCCC2)cc1 (configuration not stated),-0.42,0,48*
Cc1cc(F)ccc1NCC(=O)Nc1ccccc1Br,-0.5,4,50*
CC1=C(C)CC(C(=O)Nc2nc(-c3ccc(C)cc3C)c(C)s2)C(C(=O)O)C1 (configuration not stated),-0.27,8,11
SMILES,SDO1 yeast rescue,Phagocytosis inh,Measles CPE
C=CCNC(=O)c1onc(CSc2cc(C)ccc2C)c1C(=O)O,-0.15,.,34*
Cc1cnc(C(=O)OCC(=O)Nc2cccc(S(=O)(=O)N3CCCCC3)c2)cn1,0.57,-9,4
Cc1ccc(N(CC(=O)NC(C)c2ccccc2)S(=O)(=O)c2cccs2)cc1 (configuration not stated),-1.1,.,0
CC(=O)NS(=O)(=O)c1ccc(NC(=O)C(Sc2ccccc2)c2ccccc2)cc1 (configuration not stated),0.67,0,17
CCCOc1ccc(N2C(=O)C3ON(c4ccccc4)C(CCC)C3C2=O)cc1 (configuration not stated),-0.12,0,25*
O=C(CSC(=S)N1CCOCC1)N1N=CCC1c1ccccc1 (configuration not stated),0.5,-2,35*
Cn1c(-c2ccccc2)cnc1SCC(=O)N1CCCc2ccccc21,-0.68,-7,15
C=CCn1c(NCc2ccc(N(C)C)cc2)nc2ccccc21,0.09,1,5
COc1ccc(C)cc1N(CC(N)=O)S(=O)(=O)c1ccc(C)cc1,1.5,0,5
COc1ccc(-n2cnnc2SCC(=O)NC2CCCc3ccccc32)cc1 (configuration not stated),-0.46,-6,13
Nc1nnnn1/N=C/c1cccc(O)c1,0.15,0,24
Oc1ccc(N2CCN(C(=S)NCCc3ccccc3)CC2)cc1,-2.1,-7,2
O=C(NC(=S)N1CCCc2ccccc21)c1ccccc1,0.34,.,26*
CCC(C)NS(=O)(=O)c1ccc(NC(=O)C(Sc2ccccc2)c2ccccc2)cc1 (configuration not stated),-0.56,-5,32*
COC(=O)Cn1c(CN2CCN(c3ccc(F)cc3)CC2)nc2c1c(=O)n(C)c(=O)n2C,-0.1,0,7
S=c1[nH]nc(-c2ccccc2)n1/N=C/c1ccc(-c2ccccc2Cl)o1,-1.5,-2,70*

# Bioassay records deposited in PubChem by several laboratories.
